Among the data in PubChem BioAssay (NCATS) are Potency values, retold here.

Values joined by “and” are separate entries in the source; they are usually repeats but may differ in a detail not shown here. Identical values can stand only once. Inconclusive results are not listed. Values without a mark were called inactive. Active and inactive are the calls of the source. Calls come from the whole dose curve; as a rule, active = well fitted curve in the direction sought with a large enough effect; inconclusive = small, poorly fitted or top-dose-only effect, or another doubt; inactive = no such curve, though single readings can be large; an effect the other way counts as inactive or inconclusive.

The nature of assay [1]: qHTS Screen of the MIPE 4.0 Collection Against Ewings Sarcoma (TC32) (AID 1259256). Note: nearly all actives have a fitted effect of over 45% in size. The essentials:
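Log-phase cells in RPMI with 5% FBS attached for 4 h, then received compounds as a titration for 48 h at 37C, 5% CO2. Viability was read by CellTiter-Glo luminescence and normalized to DMSO and no-cell wells.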

Assay [2] in a line: P-glycoprotein substrates identified in KB-8-5-11 adenocarcinoma cell line, qHTS therapeutic library screen (AID 1346987). Note: nearly all actives have a fitted effect of over 65% in size. The essentials: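 Luminescence from CellTiter-Glo, read 5 min after addition, quantified survival of KB-8-5-11 (P-gp-overexpressing) cells exposed to compounds for 72 h. AC50 was derived from concentration-response curves.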
Assay [3] in a line: NS1 protein of Zika virus - qHTS assay to identify small molecule inhibitors in human HEK 293 cells (AID 1347053). Note: nearly all actives have a fitted effect of over 55% in size. The method, boiled down: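 Read-out is a two-antibody TR-FRET for ZIKV NS1, normalized between uninfected cells and infected cells. Compound added 1 h before MR766 infection at MOI 0.5; human HEK 293 cells incubated 24 h, 37 C.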
A general note: In qHTS, concentration-response curves come from the screen itself.

A short description of assay [4]: qHTS of pediatric cancer cell lines to identify multiple opportunities for drug repurposing: Primary screen for TC32 cells (AID 1347089). Note: nearly all actives have a fitted effect of over 60% in size. The essentials:
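In the primary qHTS, MIPE compounds were tested at 11 concentrations (0.78 nM to 46 µM) and NPC compounds at 8 (0.59 nM to 46 µM) on TC32 cells for 48 h. CellTiter-Glo luminescence gave viability.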

Assay [5] is described as follows: qHTS of pediatric cancer cell lines to identify multiple opportunities for drug repurposing: Primary screen for DAOY cells (AID 1347090). Note: nearly all actives have a fitted effect of over 55% in size. The essentials: (§1)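 Viability measured as metabolically active cells via CellTiter-Glo luminescence following 48 hours of compound exposure, 11-point dilutions in confirmatory testing. 500-1,000 cells/well plated 5 hours before dosing; controls were DMSO and 2.3 µM bortezomib.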

Assay [6] can be described thus: qHTS of pediatric cancer cell lines to identify multiple opportunities for drug repurposing: Primary screen for SJ-GBM2 cells (AID 1347091). The method, boiled down: as §1
Assay [7] can be described thus: qHTS of pediatric cancer cell lines to identify multiple opportunities for drug repurposing: Primary screen for U-2 OS cells (AID 1347096). Note: nearly all actives have a fitted effect of over 50% in size. The method, boiled down: (§2)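 Viability after 48 h compound treatment at 37C, 500-1,000 cells/well, read as ATP luminescence with CellTiter-Glo. Primary screens used 11-point (MIPE, 0.78 nM-46 µM) or 8-point (NPC, 0.59 nM-46 µM) final concentrations; follow-up screens used 11-point dilutions.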

Assay [8] in a line: qHTS of pediatric cancer cell lines to identify multiple opportunities for drug repurposing: Primary screen for Saos-2 cells (AID 1347097). Note: nearly all actives have a fitted effect of over 40% in size. The method, boiled down: (§3)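 CRCs from 8- or 11-point titrations (lowest final 0.59 nM NPC, 0.78 nM MIPE). Cell viability: CellTiter-Glo after 48 h incubation, 15 min room-temperature development, luminescence imaging.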
Assay [9] in a line: qHTS of pediatric cancer cell lines to identify multiple opportunities for drug repurposing: Primary screen for SK-N-SH cells (AID 1347098). Note: nearly all actives have a fitted effect of over 65% in size. The essentials: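 Cells (500-1,000/well) rested 5 h, then received compounds for 48 h; metabolically active cells were measured by CellTiter-Glo luminescence. Final concentrations spanned up to 46 µM (MIPE, 11-point) or 0.59 nM-46 µM (NPC, 8-point) in primary screens, 11-point in follow-ups.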

Assay [10] is described as follows: qHTS of pediatric cancer cell lines to identify multiple opportunities for drug repurposing: Primary screen for A673 cells (AID 1347092). Note: nearly all actives have a fitted effect of over 45% in size. The method, boiled down: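 48 h compound exposure, A673, 500-1,000 cells/well, 37 degrees C/5% CO2. MIPE: 11-point, 0.78 nM-46 µM; NPC: 8-point, 0.59 nM-46 µM (final). Readout CellTiter-Glo luminescence after 15 min RT.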
The nature of assay [11]: qHTS of pediatric cancer cell lines to identify multiple opportunities for drug repurposing: Primary screen for SK-N-MC cells (AID 1347093). The essentials: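 Metabolically active cells were quantified by ATP-dependent luminescence (CellTiter-Glo, 15 min at room temperature) following 48 h treatment. Cells had been plated at 500-1,000 per well and settled for 5 h beforehand.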

Assay [12] in a line: qHTS of pediatric cancer cell lines to identify multiple opportunities for drug repurposing: Primary screen for BT-37 cells (AID 1347094). The essentials:
as §3

Assay [13] in a line: qHTS of pediatric cancer cell lines to identify multiple opportunities for drug repurposing: Primary screen for NB-EBc1 cells (AID 1347095). The method, boiled down:
as §3

Assay [14] in a line: qHTS of pediatric cancer cell lines to identify multiple opportunities for drug repurposing: Primary screen for NB1643 cells (AID 1347099). Note: nearly all actives have a fitted effect of over 50% in size. The method, boiled down:
as §3

Assay [15] in a line: qHTS of pediatric cancer cell lines to identify multiple opportunities for drug repurposing: Primary screen for LAN-5 cells (AID 1347100). The method, boiled down: as §2
Potency is the fitted concentration of half-maximal effect.

Take `CC(Cc1ccc(O)c(O)c1)(NN)C(=O)O` (stereo not given): in [1], the Potency is 23.5 µM (active). The Potency result in assay [2], in [3], in [4], in assay [5], in assay [6] and in assay [7] was “inactive” throughout. Besides, the Potency result in assay [8] and in assay [9] was “inactive” throughout.
As to `CC(C)(N)c1ccc(-c2nc3ccccc3nc2-c2ccccc2)cc1`, the Potency was 23.5 µM (active) in assay [1]; 418 nM (active) and 23.1 µM (active) in assay [2]; 18.7 µM (active) in assay [3]; 23.5 µM (active) in assay [6]; 5.9 µM (active) in assay [10]; 4.69 µM (active) in [11]. Further, the Potency in [12] was 15.3 µM (active); in [13] it was 18.7 µM (active); in assay [8] it was 1.05 µM (active); in assay [9] it was 21.5 µM (active); in [14], 23.5 µM (active); in [15] it was 13.2 µM (active). Further, the Potency entry in [4] and in assay [7] was “inactive” in each case.
Consider `CCOc1cc2c(c(F)c1OCC)C(=N)N(CC(=O)c1cc(N3CCOCC3)c(OC)c(C(C)(C)C)c1)C2`, for which the Potency was 8.33 µM (active) in [1]; 20.9 µM (active) in [2]; 23.5 µM (active) in assay [6]; 9.35 µM (active) in assay [10]; 0.833 µM (active) in assay [11]; 27.3 µM (active) in assay [12]. For the same molecule, the Potency in [8] was 14.8 µM (active); in assay [14] it was 4.69 µM (active). In addition, the Potency entry in assay [3] and in [4] was “inactive” throughout.
In the case of `C[C@H](CCC(=O)O)[C@H]1CCC2C3C[C@H](O)[C@@H]4C[C@H](O)CC[C@]4(C)C3CC[C@@]21C` (stereo not given in full), the Potency result in assay [1], in assay [2], in [3], in assay [4], in assay [5] and in assay [11] was “inactive” each time. Also, the Potency result in assay [12], in assay [13], in assay [7], in assay [8], in assay [9] and in assay [15] was “inactive” in each case.
Regarding `CCCCCCCN(CC)CCCC(O)c1ccc(NS(C)(=O)=O)cc1` (stereo not given), the Potency result in assay [1], in assay [2], in assay [3], in [4], in assay [5] and in [11] was “inactive” each time. Besides, the Potency entry in assay [12], in [7], in [9] and in assay [14] was “inactive” throughout.
With `CC(C=CC=C(C)C=CC1=C(C)CCCC1(C)C)=CC=CC=C(C)C=CC=C(C)C=CC1=C(C)CCCC1(C)C`, the Potency in assay [1] is 16.6 µM (active); in assay [5] it was 18.7 µM (active); in [10] it was 5.9 µM (active); in assay [11], 7.43 µM (active). Moreover, the Potency result in assay [2], in [3], in assay [4], in [12] and in [7] was “inactive” in each case.
For `CN[C@@H]1C[C@H]2O[C@@](C)([C@H]1OC)n1c3ccccc3c3c4c(c5c6ccccc6n2c5c31)C(=O)N[C@H]4O`, the Potency is 0.187 µM (active) in assay [1]; 1.87 µM (active) in assay [2]; 0.418 µM (active) in assay [3]; 2.94 µM (active) in assay [4]; 0.118 µM (active) in assay [6]; 0.296 µM (active) in assay [10]. In addition, the Potency is 0.0372 µM (active) in assay [11]; 6.85 µM (active) in assay [12]; 0.166 µM (active) in [13]; 2.96 µM (active) in assay [7]; 0.235 µM (active) in [8]; 0.607 µM (active) in assay [9]. Also, the Potency was 0.526 µM (active) in assay [14] and 1.32 µM (active) in [15].
Consider `C#C[C@]1(O)CC[C@@H]2[C@@H]3CCC4=CC(=O)CC[C@@H]4[C@H]3CC[C@@]21CC`, for which the Potency result in assay [1], in assay [2], in assay [3], in assay [4], in assay [5] and in assay [10] was “inactive” throughout. In addition, the Potency entry in [12], in [13], in assay [7], in assay [8], in assay [14] and in [15] was “inactive” throughout.
For `O=C1c2cccc(O)c2C(=O)c2c(O)cc(CO)cc21`, the Potency entry in [1], in assay [2], in [3], in [4], in assay [6] and in assay [10] was “inactive” in each case. For the same molecule, the Potency entry in assay [12], in assay [13], in assay [7], in assay [8], in assay [9] and in [15] was “inactive” in each case. The Potency in assay [14] was 26.4 µM (active).
For `COc1cc(OC)c(NC(=O)Nc2cc(C)on2)cc1Cl`, the Potency entry in assay [1], in [2], in [3], in [4], in [6] and in assay [10] was “inactive” in each case. Further, the Potency result in [12], in assay [13], in [7], in [8], in assay [9] and in assay [15] was “inactive” throughout.
For `CC(C)N1[N]C(=C2C=c3cc(O)ccc3=N2)c2c(N)ncnc21`, the Potency in assay [1] was 0.209 µM (active); in [2] it was 0.105 µM (active); in assay [3] it was 4.69 µM (active); in [4], 2.94 µM (active); in assay [5] it was 5.9 µM (active); in assay [11], 0.148 µM (active). Further, the Potency is 0.344 µM (active) in [12]; 0.59 µM (active) in [13]; 14.8 µM (active) in [7]; 5.26 µM (active) in assay [8]; 19.2 µM (active) in assay [9]; 18.7 µM (active) in assay [14]. The Potency in [15] is 5.9 µM (active).
Regarding `CCCCOc1ccc(C(=O)Nc2ccc(F)cc2F)cc1`, the Potency result in assay [1], in assay [2], in assay [3], in [4], in assay [5] and in assay [12] was “inactive” in each case. The Potency result in assay [13], in assay [7], in [8] and in assay [15] was “inactive” each time.
As to `CS[C@H]1SC[C@@H]2C(=O)N(C)[C@H](C(C)C)C(=O)OC[C@H](NC(=O)c3cnc4ccccc4n3)C(=O)N[C@H](C)C(=O)N(C)[C@@H]1C(=O)N(C)[C@H](C(C)C)C(=O)OC[C@H](NC(=O)c1cnc3ccccc3n1)C(=O)N[C@H](C)C(=O)N2C`, the Potency in [1] is 0.0019 µM (active); in [2], 0.59 µM (active); in [3], 0.0166 µM (active); in assay [4], 0.0093 µM (active); in assay [5] it was 0.0074 µM (active); in assay [11], 0.0013 µM (active). The results for the Potency in assay [12], in [7] and in assay [8] were 0.0017 µM (active), 0.0093 µM (active) and 0.0418 µM (active), respectively. In addition, the Potency result in [13], in assay [14] and in assay [15] was “inactive” throughout.
